Reference: ChEMBL document CHEMBL1201862, “PubChem BioAssay data set” (2004)
The whole screen tested about 400,000 compounds, of which about 2,100 (0.53%) were called active. Inconclusive results (about 14%) are left out. The sample holds actives, similar compounds and a random draw of the others, so the mix is not that of the screen. The rule behind the calls is not given here.

target: Ataxin-2 (Homo sapiens) (UniProt Q99700); experiment: qHTS for Inhibitors of ATXN expression.; format: functional
Sequence (Q99700 whole entry): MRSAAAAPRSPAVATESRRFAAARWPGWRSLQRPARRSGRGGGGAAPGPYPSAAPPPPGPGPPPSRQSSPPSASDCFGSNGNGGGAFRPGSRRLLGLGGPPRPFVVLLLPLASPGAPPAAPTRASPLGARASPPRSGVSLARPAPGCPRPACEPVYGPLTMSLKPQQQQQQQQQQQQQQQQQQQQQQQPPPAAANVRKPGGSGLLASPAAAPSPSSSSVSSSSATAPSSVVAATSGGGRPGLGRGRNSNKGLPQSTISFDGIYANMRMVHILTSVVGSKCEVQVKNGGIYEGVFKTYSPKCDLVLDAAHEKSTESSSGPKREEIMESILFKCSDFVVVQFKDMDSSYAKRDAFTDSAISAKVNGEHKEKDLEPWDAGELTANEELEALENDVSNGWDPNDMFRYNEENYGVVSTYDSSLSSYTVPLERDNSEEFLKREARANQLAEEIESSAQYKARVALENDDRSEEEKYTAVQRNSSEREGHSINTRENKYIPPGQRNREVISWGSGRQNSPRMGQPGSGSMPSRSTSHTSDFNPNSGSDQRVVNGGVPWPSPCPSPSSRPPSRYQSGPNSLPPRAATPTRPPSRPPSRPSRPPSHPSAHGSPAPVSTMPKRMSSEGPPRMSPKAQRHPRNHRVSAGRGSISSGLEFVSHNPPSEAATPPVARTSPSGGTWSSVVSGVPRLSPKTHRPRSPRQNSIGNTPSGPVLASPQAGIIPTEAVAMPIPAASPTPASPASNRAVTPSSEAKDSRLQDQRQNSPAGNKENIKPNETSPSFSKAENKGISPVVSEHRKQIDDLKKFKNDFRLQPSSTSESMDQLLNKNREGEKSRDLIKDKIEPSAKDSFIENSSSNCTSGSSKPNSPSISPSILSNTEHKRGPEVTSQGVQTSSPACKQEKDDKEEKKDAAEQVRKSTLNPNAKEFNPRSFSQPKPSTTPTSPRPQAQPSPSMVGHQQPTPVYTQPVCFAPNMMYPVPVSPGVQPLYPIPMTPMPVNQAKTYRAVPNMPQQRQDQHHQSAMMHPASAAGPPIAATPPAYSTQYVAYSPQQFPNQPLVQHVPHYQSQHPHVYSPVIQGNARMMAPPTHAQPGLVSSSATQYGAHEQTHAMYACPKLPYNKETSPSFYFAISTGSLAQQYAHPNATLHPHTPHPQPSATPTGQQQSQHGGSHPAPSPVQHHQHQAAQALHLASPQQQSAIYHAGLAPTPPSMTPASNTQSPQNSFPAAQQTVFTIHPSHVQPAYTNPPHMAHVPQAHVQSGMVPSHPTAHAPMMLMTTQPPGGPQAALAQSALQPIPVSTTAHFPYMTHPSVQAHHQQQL

| Structure (SMILES) | Potency |
| --- | --- |
| COc1ccc(-c2nc3ccc(NS(=O)(=O)c4ccc(C)cc4)cc3o2)cc1 | 39.8 µM (active) |
| CC(=O)Nc1ccc(/C(C)=N/Nc2nc(N3CCOCC3)nc(N3CCOCC3)n2)cc1 | inactive |
| COc1ccc(CC(N)c2csc(NC(=O)Nc3ccccc3C(C)(C)C)n2)cc1 (configuration not stated) | 39.8 µM (active) |
| CCOC(=O)Cn1cc(/C=N/NC(=O)c2cc3ccccc3o2)c2ccccc21 | inactive |
| C=C(C)COc1ccc(-c2[nH]nc(C)c2-c2ccc(Br)cc2)c(O)c1 | 25.1 µM (active) |
| CC(C)(C)c1cc(C(c2cccnc2)N2CCN(CCO)CC2)cc(C(C)(C)C)c1O (configuration not stated) | 25.1 µM (active) |
| Cc1ccc(C)c(N2CCN(C(=O)c3ccc(Cn4c(=S)[nH]c5ccc(N6CCOCC6)cc5c4=O)cc3)CC2)c1 | inactive |
| O=c1c2ccccc2[nH]c2ccc(F)cc12 | inactive |
| COc1ccc(Br)cc1CN(C)CC(=O)NCc1ccc(F)cc1 | inactive |
| Cc1ccccc1NCc1ccc([N+](=O)[O-])s1 | inactive |
| COc1cc(/C=C(\C#N)c2ccccn2)ccc1OCc1ccccc1 | inactive |
| Cc1sc2ncnc(N/N=C/c3cccc(O)c3)c2c1C | inactive |
| Cc1cccn2c(=O)c3cc(C(=O)NC4CCCCCC4)sc3nc12 | inactive |
| COc1ccc(-c2cc(C(=O)Oc3ccccc3)c3cc(C)ccc3n2)cc1 | 35.5 µM (active) |
| C[C@@H]1CN([C@H](C)CO)C(=O)Cc2cc(NS(=O)(=O)c3ccc(Cl)cc3)ccc2O[C@H]1CN(C)Cc1ccc(C(F)(F)F)cc1 | 25.1 µM (active) |
| CN(C)CCN/C=C1/C(=O)N(Cc2ccccc2)C(=O)c2ccccc21 | inactive |
| N=c1c(C(=O)NC2CCCCC2)cc2c(=O)n3ccccc3nc2n1CC1CCCO1 (configuration not stated) | inactive |
| FC(F)(F)c1cc(CCN2CCNC[C@@H]2CC2CCCCC2)cc(C(F)(F)F)c1 | 20 µM (active) |
| C/C(=N\NC(=O)c1ccc(Br)cc1)C1C(=O)c2ccccc2C1=O | 35.5 µM (active) |
| C=CCn1c(S)nnc1-c1ccc2ncccc2c1 | inactive |
| O=C(NCc1ccc2c(c1)OCO2)c1nc(Cn2ccc([N+](=O)[O-])n2)no1 | inactive |
| Cc1ccc(S(=O)(=O)N(Cc2ccccc2)c2ccccc2C(=O)N2CCCCC2)cc1 | 31.6 µM (active) |
| COc1cccc(-c2cnc3c(NC(C)=O)cc(-c4cccc(NS(C)(=O)=O)c4)cn23)c1 | 28.2 µM (active) |

| Structure (SMILES) | Potency |
| --- | --- |
| CCOC(=O)N1CCN(c2nc(-c3ccccc3)c3cc(C)ccc3n2)CC1 | inactive |
| COc1ccc(/C=C/CN2CCCC(CCC(=O)NCc3ccc(F)c(F)c3)C2)cc1 (configuration not stated) | inactive |
| COc1cccc2c1c(NC(=O)c1cc(C)on1)nn2C | inactive |
| N#CC(C#N)=C1C=C2C=C(N3CCOCC3)CCC2CC1 (configuration not stated) | inactive |
| CCN(c1ccc(OCC(=O)OCC(=O)Nc2ccc(F)c(F)c2F)cc1)S(=O)(=O)c1ccccc1 | inactive |
| CC(C)C[C@H](NC(=O)c1[nH]cnc1C(=O)N[C@@H](C)C(=O)OC(C)(C)C)C(=O)OC(C)(C)C | 35.5 µM (active) |
| O=C(CCCSc1nc(O)c2ccccc2n1)c1ccccc1 | inactive |
| C=CCN=C(S)Nc1ccc(C(N)=O)cc1 | inactive |
| COc1cc(/C=C(\C#N)c2nc3ccccc3n2C)cc(OC)c1O | inactive |
| Cc1nc(SCc2ccccc2)nc2c1CCC2 | inactive |
| COC(=O)C(=O)C/C(=N/Nc1ncnc2ccccc12)c1ccc(Cl)cc1 | inactive |
| N=C(NOC(=O)CCCOc1ccccc1)c1cccc(Br)c1 | inactive |
| CCCCNC(=O)NNc1nc(Cl)cc(C)c1C#N | inactive |
| O=C(CN1C(=O)/C(=C\c2cccc(Br)c2)Oc2ccccc21)NCCCN1CCOCC1 | 39.8 µM (active) |
| CSC1=NCCN1S(=O)(=O)c1ccc(C)cc1 | inactive |
| COc1cc(C2CC(=O)N(Cc3ccc(F)cc3)c3ccccc3S2)cc(OC)c1OC (configuration not stated) | 28.2 µM (active) |
| C[C@@H]1CN([C@H](C)CO)S(=O)(=O)c2ccc(C#C[C@@H](C)O)cc2O[C@@H]1CN(C)Cc1ccc(-c2ccccc2)cc1 | 20 µM (active) |
| COC(=O)NCC(c1cccnc1)N1CCN(c2ccccc2)CC1 (configuration not stated) | inactive |
| CSc1ccccc1NC(=O)c1cc(C2CC2)on1 | inactive |
| CC1CCN(c2ccc3c(c2)S(=O)(=O)c2cccc(C(=O)O)c2C3=O)CC1 | inactive |
| O=C(/C=C/c1cn(CC(O)CN2CCc3ccccc32)c2ccccc12)c1ccc(Br)cc1 (configuration not stated) | inactive |
| COc1ccc(/N=c2\oc3cc(O)ccc3cc2C(=O)NCC2CCCO2)c(OC)c1 (configuration not stated) | inactive |
| Brc1ccc(OCc2nnnn2-c2ccccc2)cc1 | inactive |

| Structure (SMILES) | Potency |
| --- | --- |
| Cc1cc(C(=O)Nc2ccc(S(=O)(=O)N3CCOCC3)cc2)c(C)o1 | inactive |
| Cc1ccc2oc(=O)c3cnn(CC(=O)Nc4ccccc4N4CCN(C)CC4)c3c2c1 | 7.08 µM (active) |
| CCCn1c(O)nnc1SCC(=O)N1N=C2/C(=C/c3ccc(OC)cc3)CCCC2C1c1ccc(OC)cc1 (configuration not stated) | 25.1 µM (active) |
| CC(=O)N1CCN(Cc2nc(O)c3c(-c4ccccc4)csc3n2)CC1 | inactive |
| Cc1ccccc1-n1nnnc1SCc1cc(=O)n2ccsc2n1 | inactive |
| OC1(c2ccc(Cl)c(Cl)c2)C[n+]2ccccc2N1Cc1ccccc1 (configuration not stated) | 28.2 µM (active) |
| CCOc1ccc(-c2cn3c(n2)sc2cc(C(=O)NCCCN4CCCCCC4)ccc23)cc1 | 22.4 µM (active) |
| CN(/N=C/c1ccc2c(c1)OCO2)c1nc(N2CCOCC2)nc(N2CCOCC2)n1 | inactive |
| CC(C)c1ccc(/C=C(\NC(=O)c2ccccc2)C(=O)NCCCn2ccnc2)cc1 | inactive |
| FC(F)(F)c1cc(CCN2CCNC[C@@H]2Cc2ccccc2)cc(C(F)(F)F)c1 | 25.1 µM (active) |
| CCOC(=O)C1=C(C#N)C(C(=O)OCC)c2ncccc21 (configuration not stated) | inactive |
| Cc1ccc(-c2cc(C#N)c(=O)n(Cc3c(Cl)cccc3Cl)c2)cc1 | inactive |
| O=C1CSC(N/N=C/c2ccncc2)=N1 | inactive |
| CSc1ccc(/C=C2\CCn3c2nc2cc(C(=O)O)ccc2c3=O)cc1 | inactive |
| CC(C)C[C@H](N)c1nnc(S(=O)(=O)Cc2ccc(F)cc2)o1 | 31.6 µM (active) |
| CCOC(=O)c1c(CSc2ccccc2)n(C)c2cc(Br)c(OCC(O)CNC(CO)(CO)CO)cc12 (configuration not stated) | 25.1 µM (active) |
| CC(C)(C)NC(=O)C(c1ccncc1)N(C(=O)C1CSC(=O)C1)c1ccccc1 (configuration not stated) | inactive |
| O=C(Nc1ccc(C(F)(F)F)cc1)c1cc(S(=O)(=O)NC2CCCCCC2)ccc1F | 35.5 µM (active) |
| CN(CCC#N)C(=O)COC(=O)c1ccccc1C(=O)c1ccc(Cl)c([N+](=O)[O-])c1 | 29.9 µM (active) |
| Cc1c(N(C)S(=O)(=O)c2cc(C(=O)NCC3CCCO3)ccc2Cl)c(=O)n(-c2ccccc2)n1C (configuration not stated) | inactive |
| Fc1ccc(C2=CC(c3ccc(Br)o3)n3ncnc3N2)cc1 (configuration not stated) | inactive |
| C[C@@H](C[C@@H](O)[C@H](O)C(C)(C)O)[C@@H]1CC[C@]2(C)C3=CC[C@H]4C(C)(C)C(=O)CC[C@]4(C)[C@H]3CC[C@@]12C | 39.8 µM (active) |
| O=S(=O)(Nc1cccc(-c2nc3cccnc3s2)c1)c1ccc2c(c1)CCCC2 | inactive |

| Structure (SMILES) | Potency |
| --- | --- |
| COc1ccc(/C=C(\C#N)c2nc3cc(C)ccc3[nH]2)cc1Oc1ccc(C(F)(F)F)cc1[N+](=O)[O-] | 44.7 µM (active) |
| CS(=O)(=O)c1nc([N+](=O)[O-])nn1CCCc1ccccc1 | 39.8 µM (active) |
| COc1cc(/C=N/Nc2ccc([N+](=O)[O-])cc2S(=O)(=O)N2CCOCC2)cc(OC)c1OC | inactive |
| CN(C(=O)COC(=O)c1cc(-c2ccc(Cl)s2)nc2ccccc12)C1CCS(=O)(=O)C1 (configuration not stated) | inactive |
| COc1ccc(-c2c(C)c3ccc(O)cc3oc2=O)cc1 | inactive |
| CC(C)C(Cl)=NOC(=O)Nc1ccc(S(N)(=O)=O)cc1 | 21.2 µM (active) |
| CC1=C(C(=O)Nc2ccccn2)C(c2cn(C)nc2C)C2=C(O)CCCC2=N1 (configuration not stated) | inactive |
| COc1cc(-c2cnc3c(NC(C)=O)cc(-c4ccc(N5CCN(C)CC5)cc4)cn23)cc(OC)c1OC | 39.8 µM (active) |
| c1ccc(-c2cnn3c(-c4ccccc4)c(-c4ccccc4)nc3n2)cc1 | inactive |
| CCOc1ccc2nc(NCCCNS(=O)(=O)c3ccc(C)cc3)c(C#N)cc2c1 | inactive |
| C/C(=N/NC(=O)c1sc(NS(=O)(=O)c2ccccc2)nc1C)c1sc(N)nc1C | inactive |
| COc1cc(OC)c(NC(C)C(=O)NCc2ccccc2)cc1Cl (configuration not stated) | inactive |
| COc1ccccc1/C=N/OC(=O)c1ccc(C)cc1 | inactive |
| COC1(OC)C(/C=C/c2ccc(Cl)cc2)C(C#N)(C#N)C1(OC)OC (configuration not stated) | 31.6 µM (active) |
| CC1=CC2=NC(=O)/C(=C/c3coc4ccccc4c3=O)C(=N)N2O1 | inactive |
| C#CCOCCOCCOCCNc1nc(N2CCN(C(=O)CCCCCCCCCCNC(=O)[C@@H](CCC(=O)O)n3cc(CCCCCN)nn3)CC2)nc(N2CCN(C(=O)CCCCCCCCCCNC(=O)[C@H](CCCCN)n3cc(C[C@@H](C)CC)nn3)CC2)n1 | 31.6 µM (active) |
| COc1ccc(Nc2cc(C(=O)NCCCN(C)Cc3ccccc3)c3ccccc3n2)c(OC)c1 | 14.1 µM (active) |
| CCCCN(CC)C(=O)c1nn(-c2ccc(OC)cc2)c(=O)c2c1c1ccccc1n2C | 20 µM (active) |
| Cc1ccc(Cn2c(C(=O)O)c(CNCc3ccc(C)o3)c3ccc(C)cc32)cc1 | 35.5 µM (active) |
| O=S(=O)(c1ccccc1)c1ccc(N2CCCCCC2)cc1 | inactive |
| CCOC(=O)c1cc2c(=O)n3ccccc3nc2n(CC2CCCO2)/c1=N\C(=O)c1ccc(C(C)(C)C)cc1 (configuration not stated) | inactive |
| Cc1ccc2c(c1)c(=O)c1ccccc1n2CCCC(=O)Nc1ccc(C)c(F)c1 | inactive |
| CCc1ccc(-c2cc(C(=O)NN3CCOCC3)c3ccccc3n2)s1 | inactive |
